Experimental data as given in PubChem BioAssay (NCATS).
Inconclusive results are not listed. Calls of active or inactive are those of the source. Calls follow the shape of the dose curve; as a rule, active = well fitted curve in the direction sought with a large enough effect; inconclusive = small, poorly fitted or top-dose-only effect, or another doubt; inactive = no such curve, though single readings can be large; an effect the other way counts as inactive or inconclusive.

How the values were obtained:
[1] = qHTS of pediatric cancer cell lines to identify multiple opportunities for drug repurposing: Primary screen for Saos-2 cells (AID 1347097); also: potency is read from the fitted curve at half-maximal effect; nearly all actives have a fitted effect of over 40% in size
Procedure, shortened: (§1)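 Phenotypic viability qHTS, 48 h compound exposure, CellTiter-Glo luminescence read-out; multi-concentration dosing so that potency and efficacy derive directly from the primary screen's curves.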

[2] = qHTS of pediatric cancer cell lines to identify multiple opportunities for drug repurposing: Primary screen for SK-N-SH cells (AID 1347098); also: potency is read from the fitted curve at half-maximal effect; nearly all actives have a fitted effect of over 65% in size
Procedure, shortened: (§2)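 Cells (500-1,000/well) rested 5 h, then received compounds for 48 h; metabolically active cells were measured by CellTiter-Glo luminescence. Final concentrations spanned up to 46 µM (MIPE, 11-point) or 0.59 nM-46 µM (NPC, 8-point) in primary screens, 11-point in follow-ups.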

[3] = qHTS of pediatric cancer cell lines to identify multiple opportunities for drug repurposing: Primary screen for NB1643 cells (AID 1347099); also: nearly all actives have a fitted effect of over 50% in size; also: potency is read from the fitted curve at half-maximal effect
Procedure, shortened: as §1

[4] = qHTS of pediatric cancer cell lines to identify multiple opportunities for drug repurposing: Primary screen for LAN-5 cells (AID 1347100); also: potency is read from the fitted curve at half-maximal effect
Procedure, shortened: (§3)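 Cells (500-1,000/well) in growth media were settled 5 h at 37 degrees C, then given compounds for 48 h. Viability was read as CellTiter-Glo luminescence. Primary runs used MIPE at 11 points (0.78 nM-46 µM) and NPC at 8 points (0.59 nM-46 µM); follow-ups used 11 points.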

[5] = qHTS of pediatric cancer cell lines to identify multiple opportunities for drug repurposing: Primary screen for BT-12 cells (AID 1347101); also: nearly all actives have a fitted effect of over 25% in size; also: potency is read from the fitted curve at half-maximal effect
Procedure, shortened: as §2

[6] = qHTS of pediatric cancer cell lines to identify multiple opportunities for drug repurposing: Primary screen for Rh18 cells (AID 1347102); also: nearly all actives have a fitted effect of over 65% in size; also: potency is read from the fitted curve at half-maximal effect
Procedure, shortened: as §3

[7] = qHTS of pediatric cancer cell lines to identify multiple opportunities for drug repurposing: Primary screen for RD cells (AID 1347104); also: potency is read from the fitted curve at half-maximal effect; nearly all actives have a fitted effect of over 55% in size
Procedure, shortened: as §1

[8] = qHTS of pediatric cancer cell lines to identify multiple opportunities for drug repurposing: Primary screen for MG 63 (6-TG R) cells (AID 1347105); also: nearly all actives have a fitted effect of over 50% in size; also: potency is read from the fitted curve at half-maximal effect
Procedure, shortened: as §1

[9] = qHTS of pediatric cancer cell lines to identify multiple opportunities for drug repurposing: Primary screen for Rh30 cells (AID 1347107); also: nearly all actives have a fitted effect of over 75% in size; also: potency is read from the fitted curve at half-maximal effect
Procedure, shortened: as §3

[10] = qHTS of pediatric cancer cell lines to identify multiple opportunities for drug repurposing: Primary screen for Rh41 cells (AID 1347108); also: nearly all actives have a fitted effect of over 70% in size; also: potency is read from the fitted curve at half-maximal effect
Procedure, shortened: as §1

[11] = qHTS of pediatric cancer cell lines to identify multiple opportunities for drug repurposing: Confirmatory screen for NB1643 cells (AID 1347109); also: potency is read from the fitted curve at half-maximal effect; nearly all actives have a fitted effect of over 45% in size
Procedure, shortened: as §3

[12] = qHTS of pediatric cancer cell lines to identify multiple opportunities for drug repurposing: Confirmatory screen for A673 cells (AID 1347110);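 also: potency is read from the fitted curve at half-maximal effect; cells exposed to compound for 48 h before the viability read; nearly all actives have a fitted effect of over 65% in size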
Procedure, shortened: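 A673 cells seeded at 500-1,000 cells/well, rested 5 h, then dosed; primary MIPE 11-point (0.78 nM to 46 µM), NPC (0.59 nM to 46 µM); confirmatory 11-point. CellTiter-Glo luminescence after 48 h.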

[13] = qHTS of pediatric cancer cell lines to identify multiple opportunities for drug repurposing: Confirmatory screen for SK-N-MC cells (AID 1347111);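 also: cells exposed to compound for 48 h before the readout; nearly all actives have a fitted effect of over 70% in size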; also: potency is read from the fitted curve at half-maximal effect
Procedure, shortened: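 Metabolically active cells were quantified by ATP-dependent luminescence (CellTiter-Glo, 15 min at room temperature) following 48 h treatment. Cells had been plated at 500-1,000 per well and settled for 5 h beforehand.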

[14] = qHTS of pediatric cancer cell lines to identify multiple opportunities for drug repurposing: Confirmatory screen for BT-12 cells (AID 1347112); also: potency is read from the fitted curve at half-maximal effect; nearly all actives have a fitted effect of over 55% in size
Procedure, shortened: as §3

[15] = qHTS of pediatric cancer cell lines to identify multiple opportunities for drug repurposing: Confirmatory screen for LAN-5 cells (AID 1347113); also: nearly all actives have a fitted effect of over 65% in size; also: potency is read from the fitted curve at half-maximal effect
Procedure, shortened: as §3

[16] = qHTS of pediatric cancer cell lines to identify multiple opportunities for drug repurposing: Confirmatory screen for DAOY cells (AID 1347114)
Procedure, shortened: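 Viability measured as metabolically active cells via CellTiter-Glo luminescence following 48 hours of compound exposure, 11-point dilutions in confirmatory testing. 500-1,000 cells/well plated 5 hours before dosing; controls were DMSO and 2.3 µM bortezomib.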

[17] = qHTS of pediatric cancer cell lines to identify multiple opportunities for drug repurposing: Primary screen for OHS-50 cells (AID 1347103); also: nearly all actives have a fitted effect of over 40% in size; also: potency is read from the fitted curve at half-maximal effect
Procedure, shortened: as §2

[18] = qHTS of pediatric cancer cell lines to identify multiple opportunities for drug repurposing: Primary screen for U-2 OS cells (AID 1347096); also: nearly all actives have a fitted effect of over 50% in size
Procedure, shortened: as §3

[19] = qHTS of pediatric cancer cell lines to identify multiple opportunities for drug repurposing: Primary screen for control Hh wild type fibroblast cells (AID 1347106); also: nearly all actives have a fitted effect of over 55% in size; also: potency is read from the fitted curve at half-maximal effect
Procedure, shortened: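 Viability after 48 h compound treatment at 37C, 500-1,000 cells/well, read as ATP luminescence with CellTiter-Glo. Primary screens used 11-point (MIPE, 0.78 nM-46 µM) or 8-point (NPC, 0.59 nM-46 µM) final concentrations; follow-up screens used 11-point dilutions.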

[20] = qHTS of pediatric cancer cell lines to identify multiple opportunities for drug repurposing: Confirmatory screen for NB-EBc1 cells (AID 1347115);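 also: cells exposed to compound for 48 h before the viability read; nearly all actives have a fitted effect of over 45% in size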; also: potency is read from the fitted curve at half-maximal effect
Procedure, shortened: as §3

Compound | Potency [1] | Potency [2] | Potency [3] | Potency [4] | Potency [5] | Potency [6] | Potency [7] | Potency [8] | Potency [9] | Potency [10] | Potency [11] | Potency [12] | Potency [13] | Potency [14] | Potency [15] | Potency [16] | Potency [17] | Potency [18] | Potency [19] | Potency [20]
Cc1[nH]nc2ccc(-c3cncc(OC[C@@H](N)Cc4ccccc4)c3)cc12 | 2.96 µM (active) | 1.52 µM (active) | 0.935 µM (active) | 0.372 µM (active) | 1.72 µM (active) | 3.32 µM (active) | 3.32 µM (active) | 2.96 µM (active) | inactive | 4.69 µM (active) | 1.17 µM (active) | 1.51 µM (active) | 2.33 µM (active) | 9.27 µM (active) | 3.29 µM (active) | 4.27 µM (active) | – | – | – | –
Cc1nc(N)ncc1-c1nc(N2CCOCC2)c2sc(C(C)(C)O)cc2n1 | 0.833 µM (active) | 1.21 µM (active) | 0.469 µM (active) | 1.32 µM (active) | – | 1.18 µM (active) | – | 0.296 µM (active) | – | 1.87 µM (active) | 1.65 µM (active) | 2.33 µM (active) | 0.293 µM (active) | – | 1.47 µM (active) | – | 0.0685 µM (active) | – | – | –
CN1CCC(CNc2ccc3ncc(-c4cccc(OC(F)(F)F)c4)n3n2)CC1 | 18.7 µM (active) | 7.64 µM (active) | 18.7 µM (active) | 14.8 µM (active) | 27.3 µM (active) | 18.7 µM (active) | 18.7 µM (active) | 23.5 µM (active) | 23.5 µM (active) | 18.7 µM (active) | – | – | – | – | – | – | 4.85 µM (active) | – | – | –
CC(C)Nc1cc(C(F)(F)F)cc2nc(NC(=O)c3cccnc3)nn12 | – | – | – | inactive | inactive | inactive | – | inactive | inactive | inactive | – | – | – | – | – | – | inactive | inactive | inactive | –
CC(=O)c1c(C)c2cnc(Nc3ccc(N4CCNCC4)cn3)nc2n(C2CCCC2)c1=O | 18.7 µM (active) | 24.1 µM (active) | 16.6 µM (active) | 18.7 µM (active) | – | 23.5 µM (active) | 18.7 µM (active) | – | – | – | – | – | – | – | – | – | 19.3 µM (active) | – | – | –
CC(=O)Nc1nc(C)c(-c2ccc(Cl)c(S(=O)(=O)NCCO)c2)s1 | 2.96 µM (active) | 2.41 µM (active) | 3.32 µM (active) | 5.9 µM (active) | – | 7.43 µM (active) | 4.18 µM (active) | 1.48 µM (active) | – | 6.62 µM (active) | 16.5 µM (active) | – | 8.27 µM (active) | – | 6.57 µM (active) | – | 0.544 µM (active) | – | – | –
CCn1nnc2c(N3CCOCC3)nc(-c3ccc(NC(=O)Nc4ccc(C(=O)N5CCN(C)CC5)cc4)cc3)nc21 | 0.148 µM (active) | 8.57 µM (active) | 0.0743 µM (active) | 0.0833 µM (active) | – | 0.0418 µM (active) | – | 0.0469 µM (active) | 7.43 µM (active) | 0.0935 µM (active) | 1.85 µM (active) | 0.585 µM (active) | 0.657 µM (active) | – | 0.522 µM (active) | – | – | – | – | –
CC(C)c1cc(C(=O)N2Cc3ccc(CN4CCN(C)CC4)cc3C2)c(O)cc1O | 0.935 µM (active) | 0.482 µM (active) | 0.187 µM (active) | 0.209 µM (active) | – | 0.526 µM (active) | 0.209 µM (active) | – | inactive | – | 0.369 µM (active) | 0.293 µM (active) | 0.585 µM (active) | 16.5 µM (active) | 0.465 µM (active) | – | 0.769 µM (active) | – | – | –
CC(C)c1cc(-c2n[nH]c(=O)n2-c2ccc3c(ccn3C)c2)c(O)cc1O | 0.118 µM (active) | 0.242 µM (active) | 0.0662 µM (active) | 0.0662 µM (active) | – | 0.0833 µM (active) | 0.059 µM (active) | – | inactive | – | – | 18.5 µM (active) | inactive | – | inactive | – | 0.153 µM (active) | – | – | inactive
CCCCN1CCC(CNC(=O)c2c3n(c4ccccc24)CCCO3)CC1 | – | 15.2 µM (active) | – | – | – | – | 4.69 µM (active) | 0.935 µM (active) | inactive | – | – | – | – | – | – | – | – | inactive | 1.18 µM (active) | –
CC[C@H](CO)Nc1nc(NCc2ccccc2)c2ncn(C(C)C)c2n1 | – | – | inactive | 20.9 µM (active) | – | inactive | – | inactive | – | – | – | – | – | – | – | – | – | inactive | inactive | –
N#CCNC(=O)c1ccc(-c2ccnc(Nc3ccc(N4CCOCC4)cc3)n2)cc1 | – | 12.1 µM (active) | – | – | 17.2 µM (active) | – | 16.6 µM (active) | 18.7 µM (active) | – | 18.7 µM (active) | – | – | – | – | – | – | – | inactive | – | –
C[C@@H](Oc1cc(-c2cnn(C3CCNCC3)c2)cnc1N)c1c(Cl)ccc(F)c1Cl | 9.35 µM (active) | 19.2 µM (active) | 3.72 µM (active) | 1.05 µM (active) | 24.3 µM (active) | 16.6 µM (active) | – | 18.7 µM (active) | 18.7 µM (active) | 18.7 µM (active) | 5.85 µM (active) | 3.29 µM (active) | 5.85 µM (active) | – | 5.85 µM (active) | – | 2.43 µM (active) | – | inactive | 16.5 µM (active)
